# Mtb FBA inh: inhibits M. tuberculosis FBA enzyme. inhibition, % at 1 µM. purified M. tuberculosis FBA, fluorescence read-out. AID 588726. 2.3% of 360,000 active; in the data active = inhibition above about 27%;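 note: 0% = vehicle and 100% = reference inhibitor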
# PrPC TRFRET: reduces human prion protein on the cell surface; P04156; cell surface PrPC, TR-FRET read-out; inhibition, % at 13.8 µM; 0.43% of 370,000 active; AID 720596; in the data active = inhibition above about 24%; note: 0% = median of the test wells and 100% = reference compound wells
# TcdB inh: blocks C. difficile toxin B glycohydrolase activity; TcdB glycohydrolase enzymatic assay, plate reader; P18177; 0.24% of 350,000 active; inhibition, % at 9.99 µM; in the data active = inhibition above about 10%
# Yp Topo-I inh: blocks Yersinia pestis topoisomerase I activity | Y. pestis Topo-I cleavage product accumulation, plate reader | activity, % at 10 µM | 0.064% of 360,000 active | AID 504884; in the data active = activity above about 50%, passing the limit was not always enough
# GDH-TPI counter: inhibits GDH-TPI coupling enzymes, artifact for Mtb FBA screen; GDH-TPI coupled enzyme counterscreen, NADH absorbance; inhibition, % at 4.8 µM; 1.2% of 360,000 active; AID 588335; in the data active = inhibition above about 30%;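 note: 0% = DMSO wells and 100% = wells lacking the enzyme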
# An asterisk follows results filed as active; nt = no result given. The list is not random: actives were taken first. Their share in the collection is about 3.2%.
SMILES,Mtb FBA inh,PrPC TRFRET,TcdB inh,Yp Topo-I inh,GDH-TPI counter
O=C(C[C@H]1CC[C@H]2[C@@H](COC[C@H](O)CN2Cc2ccccc2F)O1)NCc1ccccc1F,nt,nt,0.4,nt,nt
O=C(C(=O)N1CCOCC1)c1cn(Cc2ccc(F)cc2)c2ccccc12,-4.3,0.0,1.1,4.2,32.1*
CCN1CCSc2ccc(C(=O)Nc3ccc(NC(C)=O)cc3)cc21,6.8,1.5,2.8,2.5,14.8
CCN(CC(=O)Nc1c(F)cccc1F)C(=O)Cc1ccccc1,-1.5,1.6,1.3,-1.9,-6.0
CCOC(=O)c1c(-c2ccc(OC)cc2)cn2ccccc12,26.1,-2.5,0.7,-3.2,3.5
CCOC(=O)Cc1cc(=O)n2[nH]c(C)c(-c3ccccc3OC)c2n1,7.5,-7.0,-1.8,3.6,-3.2
CNC(=S)N1N=C(c2cccs2)CC1c1ccc(OC)cc1 (stereo unspecified),2.8,-13.3,-0.6,-6.1,47.9*
C[C@@H]1CN([C@@H](C)CO)C(=O)c2cc(NS(C)(=O)=O)ccc2O[C@@H](C)CCCCO[C@@H]1CN(C)C(=O)C1CCCCC1,nt,nt,0.3,nt,nt
O=C1CCC/C(=N/NC(=O)c2sc3ccccc3c2Cl)C1,1.0,-2.5,-0.1,3.5,54.7*
COc1ccccc1Nc1nc(NCCCN(C)C)nc(N)c1[N+](=O)[O-],0.0,-2.6,0.9,-18.0,38.2*
O=C(Cc1ccc([N+](=O)[O-])cc1)Nc1ccc2c(c1)C(=O)NC2=O,12.1,-1.7,0.9,7.1,8.4
CCc1cc(C(=O)Cc2cnn(-c3ccccc3)c2)c(O)cc1O,-0.1,-0.6,nt,5.4,50.3*
CCOCCCNC(=O)/C(C#N)=C/c1ccc(-c2ccc(S(=O)(=O)N3CCOCC3)cc2)o1,-0.3,nt,nt,-0.1,23.3
CC(=O)c1cccc(-c2ccnc3c2CC(C(=O)NCc2ccccc2)O3)c1 (stereo unspecified),-0.8,3.1,10.1*,-1.1,8.2
OCCCCNc1cccc2ccccc12,161.2*,0.2,8.2,6.0,9.2
COc1cccc(S(=O)(=O)N[C@H]2CC[C@H](CCn3cc(-c4ccccc4OC)nn3)O[C@H]2CO)c1,nt,nt,-0.3,nt,nt
CC(=NCc1ccccc1)c1ccc(O)cc1O,-1.3,-4.1,0.7,4.7,33.6*
COc1ccc(C(=O)Cn2c(C(=O)/C=C/c3ccccc3)nc3ccccc32)cc1,-3.2,11.6,nt,-0.4,32.2*
C[C@H]1CN([C@@H](C)CO)C(=O)c2cc(C#CC3(O)CCCC3)cnc2O[C@H]1CN(C)Cc1ccccn1,nt,nt,1.4,nt,nt
Nc1cc(=O)[nH]c(SCC(=O)Nc2ccccc2Sc2ccc(Cl)cc2)n1,-0.3,0.9,10.2*,2.3,-0.3
O=C1CS/C(=N/N=C/c2ccco2)N1Cc1ccc(F)cc1,-1.5,-5.3,4.5,1.9,37.9*
COCCNC(=O)C[C@H]1C[C@@H]2c3cc(NC(=O)C4CCOCC4)ccc3O[C@@H]2[C@@H](CO)O1,nt,nt,0.3,nt,nt
COc1ccc(-n2c(=S)[nH]c3cc(C(=O)NCc4ccco4)ccc3c2=O)c(OC)c1,1.7,1.2,nt,-2.2,18.6
Cc1ccc(S(=O)(=O)N(C)C[C@H]2Oc3ccc(NC(=O)NC(C)C)cc3C(=O)N([C@@H](C)CO)C[C@H]2C)cc1,nt,nt,0.0,nt,nt
